Several values for one entry are separate records, joined by “and”; a condition that tells them apart may be missing. Equal entries are not always repeated. Inconclusive results are not listed. The source holds several records for some structures; these can differ, active in one and inactive in another. Activity calls are given as the source filed them. Rule for the calls, unless noted: active = hit-call score of the fitted dose curve at least 0.9, where 1 is the maximum; inactive = score below 0.9.

Read-out in test [1]: solute carrier (SLCO1B1), SLCO1B1 (gene 10599)
The test is described as follows: LTEA_HepaRG_SLCO1B1: Life Technologies and Expression Analysis (LTEA) Assay for solute carrier (SLCO1B1) using HepaRG (AID 2283530). Conditions: mRNA level, 48 h; actives raise or lower the signal. In short, it runs like this:
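Differentiated human HepaRG cells, plated 48 h, switched to serum-free induction medium and exposed in duplicate for 48 h to 8 half-log concentrations (top 100 uM) in 0.5% DMSO. SLCO1B1 mRNA by TaqMan qRT-PCR, normalized to ACTB/GAPDH/POLR2A.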

Read-out in test [2]: sulfotransferase 2A1 (SULT2A1), SULT2A1 (gene 6822)
Kind of test: LTEA_HepaRG_SULT2A1: Life Technologies and Expression Analysis (LTEA) Assay for sulfotransferase 2A1 (SULT2A1) using HepaRG (AID 2283531). As to conditions: mRNA level, 48 h; actives raise or lower the signal. In short, it runs like this: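 Differentiated human HepaRG cells in serum-free induction medium were exposed for 48 h to eight half-log concentrations (top 100 uM, 0.5% DMSO). SULT2A1 mRNA was measured by qRT-PCR, normalized to ACTB, GAPDH and POLR2A, and fitted bidirectionally against DMSO.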

Read-out in test [3]: Transforming Growth Factor (TGFA), TGFA (gene 7039)
Kind of test: LTEA_HepaRG_TGFA: Life Technologies and Expression Analysis (LTEA) Assay for Transforming Growth Factor (TGFA) using HepaRG (AID 2283532). As to conditions: mRNA level, 48 h; actives raise or lower the signal. The procedure, abridged:
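Differentiated HepaRG cells exposed 48 hours in serum-free induction medium, 0.5% DMSO vehicle, 8-point half-log series from 100 uM, in duplicate. TGFA mRNA by TaqMan qRT-PCR, normalised to ACTB, GAPDH, POLR2A; bidirectional fit versus DMSO.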

Read-out in test [4]: Transforming Growth Factor (TGFB1), TGFB1 (gene 7040)
Kind of test: LTEA_HepaRG_TGFB1: Life Technologies and Expression Analysis (LTEA) Assay for Transforming Growth Factor (TGFB1) Transporter using HepaRG (AID 2283533). Conditions: mRNA level, 48 h; actives raise or lower the signal. In short, it runs like this: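 Differentiated human HepaRG cells in serum-free induction medium were exposed in duplicate for 48 h to eight concentrations (top 100 uM, half-log steps, 0.5% DMSO). TGFB1 mRNA was quantified by qRT-PCR, normalized to ACTB, GAPDH, POLR2A, and fitted bidirectionally against DMSO.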

Read-out in the next test: TIMP1, TIMP1 (gene 7076)
Kind of test: LTEA_HepaRG_TIMP1: Life Technologies and Expression Analysis (LTEA) Assay for TIMP1 using HepaRG (AID 2283534). Conditions: mRNA level, 48 h; actives raise or lower the signal. The procedure, abridged: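 Differentiated human HepaRG cells in serum-free induction medium were exposed 48 h to chemicals (8 half-log concentrations, top 100 uM, 0.5% DMSO). TIMP1 mRNA was quantified by TaqMan qRT-PCR, normalized to ACTB/GAPDH/POLR2A; bidirectional fit versus DMSO.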

Read-out in test [5]: Tumor necrosis factor receptor 1 (TNFRSF1A), TNFRSF1A (gene 7132)
The test is described as follows: LTEA_HepaRG_TNFRSF1A: Life Technologies and Expression Analysis (LTEA) Assay for Tumor necrosis factor receptor 1 (TNFRSF1A) using HepaRG (AID 2283535). As to conditions: mRNA level, 48 h; actives raise or lower the signal. In short, it runs like this:
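Differentiated human HepaRG cells were exposed in duplicate for 48 h in serum-free induction medium to eight concentrations (top 100 uM, half-log steps, 0.5% DMSO). TNFRSF1A mRNA was quantified by qRT-PCR, normalized to ACTB, GAPDH and POLR2A, then fitted bidirectionally against DMSO.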

Read-out in test [6]: Thyroid Hormone Responsive (THRSP), THRSP (gene 7069)
Kind of test: LTEA_HepaRG_THRSP: Life Technologies and Expression Analysis (LTEA) Assay for Thyroid Hormone Responsive (THRSP) using HepaRG (AID 2283536). Conditions: mRNA level, 48 h; actives raise or lower the signal. The procedure, abridged:
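Differentiated HepaRG cells treated 48 h in serum-free induction medium with 8 half-log concentrations up to 100 uM (0.5% DMSO), duplicates. THRSP mRNA by TaqMan qRT-PCR normalised to ACTB, GAPDH, POLR2A; bidirectional fit versus DMSO.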

Read-out in test [7]: Cellular tumor antigen p53 (Homo sapiens) (UniProt P04637)
Kind of test: LTEA_HepaRG_TP53: Life Technologies and Expression Analysis (LTEA) Assay for Tumor Protein P53 (TP53) using HepaRG (AID 2283537). As to conditions: mRNA level, 48 h; actives raise or lower the signal. The procedure, abridged: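 Read-out is TP53 transcript level by microfluidic qRT-PCR, normalised to three housekeeping genes and fitted bidirectionally against DMSO. Human HepaRG cells received compounds for 48 h, highest concentration 100 uM.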

Read-out in test [8]: UDP glucuronosyltransferase (UGT1A1), UGT1A1 (gene 54658)
The test is described as follows: LTEA_HepaRG_UGT1A1: Life Technologies and Expression Analysis (LTEA) Assay for UDP glucuronosyltransferase (UGT1A1) using HepaRG (AID 2283538). As to conditions: mRNA level, 48 h; actives raise or lower the signal. In short, it runs like this: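 HepaRG cells, 0.5% DMSO vehicle, 48 h exposure in serum-free induction medium to 8-point half-log series topping at 100 uM, in duplicate. UGT1A1 mRNA by Fluidigm qRT-PCR, normalized to ACTB/GAPDH/POLR2A; bidirectional fit versus DMSO.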

Read-out in test [9]: X-box binding protein 1 (XBP1), XBP1 (gene 7494)
The test is described as follows: LTEA_HepaRG_XBP1: Life Technologies and Expression Analysis (LTEA) Assay for X-box binding protein 1 (XBP1) using HepaRG (AID 2283540). As to conditions: mRNA level, 48 h; actives raise or lower the signal. In short, it runs like this:
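Differentiated human HepaRG cells in serum-free induction medium were exposed in duplicate for 48 h to eight half-log concentrations up to 100 uM in 0.5% DMSO. XBP1 mRNA was quantified by qRT-PCR, normalised to ACTB, GAPDH and POLR2A, with bidirectional fitting against DMSO.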

Test [10] can be described thus: LTEA_HepaRG_LDH_cytotoxicity: Cytotoxicity Assessment in the Life Technologies and Expression Analysis (LTEA) Assay (AID 2283563; active = hit-call score of the fitted dose curve at least 0.9, where 1 is the maximum;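 for AC50: LDH activity released into spent culture medium as a marker of cell death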). The procedure, abridged:
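Differentiated human HepaRG cells, plated 48 h beforehand, were switched to serum-free induction medium and exposed for 48 h to eight half-log concentrations (top 100 uM) in 0.5% DMSO. LDH was measured in spent medium; activity was fitted relative to DMSO vehicle.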

Test [11] is described as follows: ATG_XTT_Cytotoxicity: Cytotoxicity Assessment in the Attagene TRANS-FACTORIAL HepG2 Assay (AID 2283584; active = hit-call score of the fitted dose curve at least 0.9, where 1 is the maximum). In short, it runs like this: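 HepG2 human liver cells, transiently transfected with multiple GAL4-UAS reporter units, were dosed and read at 24 h by XTT as cell number. Loss of signal was fitted relative to DMSO negative control baseline.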
Test [12] addresses Cellular tumor antigen p53 (Homo sapiens) (UniProt P04637). Kind of test: TOX21_p53_BLA_p2_ratio: Tox21 HCT-116 p53 Agonism Beta-lactamase Assay, Ratio, Phase 2 (AID 2283592; active = hit-call score of the fitted dose curve at least 0.9, where 1 is the maximum). The procedure, abridged: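 HCT116 cells carrying a p53-responsive beta-lactamase reporter were plated, incubated 5 h at 37C, then dosed with compounds in DMSO (217-fold dilution) for 16 h. CCF4-AM substrate was added for 2 h at room temperature; the 460/530 nm emission ratio gave gain-of-signal activity relative to DMSO.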

Test [13] is described as follows: TOX21_p53_BLA_p3_viability: Viability Assessment in the Tox21 HCT-116 p53 Agonism Beta-lactamase Assay, Phase 3 (AID 2283593; active = hit-call score of the fitted dose curve at least 0.9, where 1 is the maximum;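 note: cells exposed to compound for 16 h before reading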). In short, it runs like this:
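HCT116 cells, 4000/well, dosed 5 h after plating by pin transfer (217-fold dilution from DMSO stock) and incubated 16 h at 37C, 5% CO2. Viability read as ATP luminescence with CellTiter-Glo after 30 min at room temperature.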

Test [14] deals with Cellular tumor antigen p53 (Homo sapiens) (UniProt P04637). Kind of test: TOX21_p53_BLA_p3_ratio: Tox21 HCT-116 p53 Agonism Beta-lactamase Assay, Ratio, Phase 3 (AID 2283596; active = hit-call score of the fitted dose curve at least 0.9, where 1 is the maximum). The procedure, abridged: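 HCT116 p53-bla cells (4000/well) given compound in DMSO (217-fold dilution) after 5 h, incubated 16 h at 37C. CCF4-AM substrate 2 h at room temperature; 460/530 nm emission ratio, gain fitted against DMSO.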
Chain of Cellular tumor antigen p53 (Homo sapiens) (P04637 whole entry, looked up): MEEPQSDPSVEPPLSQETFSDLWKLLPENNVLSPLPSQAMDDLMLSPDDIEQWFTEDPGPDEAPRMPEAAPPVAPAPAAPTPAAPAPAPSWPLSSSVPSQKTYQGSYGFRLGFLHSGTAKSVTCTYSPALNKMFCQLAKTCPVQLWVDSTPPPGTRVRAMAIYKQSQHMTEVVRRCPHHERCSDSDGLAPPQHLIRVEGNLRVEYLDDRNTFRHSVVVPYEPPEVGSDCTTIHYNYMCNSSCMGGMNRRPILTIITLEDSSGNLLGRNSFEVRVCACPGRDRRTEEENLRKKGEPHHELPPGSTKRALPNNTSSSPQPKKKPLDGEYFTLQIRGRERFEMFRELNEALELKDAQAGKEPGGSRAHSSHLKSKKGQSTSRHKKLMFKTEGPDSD

Test [15] is described as follows: TOX21_p53_BLA_p4_viability: Viability Assessment in the Tox21 HCT-116 p53 Agonism Beta-lactamase Assay, Phase 4 (AID 2283597; active = hit-call score of the fitted dose curve at least 0.9, where 1 is the maximum;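 note: hits lower the luminescence signal meaning cytotoxicity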). The procedure, abridged: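 HCT116 p53-bla cells (4000/well) rested 5 h at 37C, then received compounds in DMSO (217-fold dilution) for 16 h at 37C, 5% CO2. CellTiter-Glo was added after the CCF4-AM read, and luminescence was read after 30 min at room temperature.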

The target of test [16] is Cellular tumor antigen p53 (Homo sapiens) (UniProt P04637). Kind of test: TOX21_p53_BLA_p5_ratio: Tox21 HCT-116 p53 Agonism Beta-lactamase Assay, Ratio, Phase 5 (AID 2283599; active = hit-call score of the fitted dose curve at least 0.9, where 1 is the maximum). In short, it runs like this:
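HCT-116 p53-bla cells (4000/well) plated 5 h, dosed with compound (217-fold DMSO dilution) for 16 h at 37 C; CCF4-AM substrate 2 h at room temperature. Activity is the 460/530 nm emission ratio (405 nm excitation), fitted in gain-of-signal direction versus DMSO.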

Test [17] can be described thus: TOX21_p53_BLA_p5_viability: Viability Assessment in the Tox21 HCT-116 p53 Agonism Beta-lactamase Assay, Phase 5 (AID 2283600; active = hit-call score of the fitted dose curve at least 0.9, where 1 is the maximum). The procedure, abridged: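 Cells were plated at 4000/well, rested 5 h at 37C, then given compounds in DMSO (217-fold dilution) for 16 h at 37C, 5% CO2. Following the CCF4-AM beta-lactamase read, CellTiter-Glo was added and luminescence was read after 30 min at room temperature.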

For test [18], the target named is Cellular tumor antigen p53 (Homo sapiens) (UniProt P04637). Kind of test: TOX21_p53_BLA_p4_ratio: Tox21 HCT-116 p53 Agonism Beta-lactamase Assay, Ratio, Phase 4 (AID 2283601; active = hit-call score of the fitted dose curve at least 0.9, where 1 is the maximum). In short, it runs like this: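 HCT-116 p53 beta-lactamase reporter cells (4000/well) preincubated 5 h, then compound (217-fold dilution of DMSO stock) for 16 h at 37C. CCF4-AM substrate added 2 h at room temperature; 460/530 nm emission ratio fitted upward versus DMSO.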

`CC(C)(C)C(O)C(Oc1ccc(Cl)cc1)n1cncn1` (centres undefined): the outcome in [1] was “inactive”; in [2], “inactive”; in test [3], “inactive”; in [4], “inactive”; with TIMP1, TIMP1 (gene 7076), “inactive”; in test [5], “inactive”. The molecule was classed as inactive in test [7], in test [9], in test [10], in test [11], in test [12] and in [13]. Moreover, the outcome in test [14], in test [15], in [16], in test [17] and in test [18] was inactive. The AC50 in test [6] was 35.3 µM (active) and 36 µM (active) and 27.9 µM (active); in test [7], 0.354 µM (active); in [8] it was 3.12 µM (active) and 2.49 µM (active) and 3.05 µM (active).
`Oc1ccc(Cl)cc1Cc1ccccc1`: the AC50 in test [1] was 81.5 µM (active); in test [6], 78.1 µM (active) and 50.5 µM (active) and 87.7 µM (active); in test [10] it was 91.5 µM (active) and 93.3 µM (active) and 94.7 µM (active); in test [12], 85 µM (active) and 57.2 µM (active); in test [13], 72.8 µM (active); in test [15], 67.5 µM (active) and 23.3 µM (active) and 36.5 µM (active). The AC50 in test [16] is 79 µM (active) and 86.7 µM (active); in test [17], 73.6 µM (active) and 70.6 µM (active); in [18], 86.5 µM (active) and 41.3 µM (active). The outcome is “inactive” in test [1]; “inactive” in test [2]; “inactive” in test [3]; “inactive” in test [4]; “inactive” with TIMP1, TIMP1 (gene 7076); “inactive” in [5]. The molecule was classed as inactive in test [7], in test [8], in test [9], in [11], in test [12] and in test [13]. Further, the outcome in [14], in test [17] and in test [18] was inactive.

In general, AC50 refers to the concentration giving half of the maximal activity seen.

The record behind these values is PubChem BioAssay (EPA / NIEHS).
